From ChEMBL document CHEMBL3988442, “University of Dundee, Small-Polar-MMV Screening Library” (2021)
Out of some 48,000 compounds screened, about 13,000 (27%) showed an effect of 50% or more. Some of the results follow.

tested on: Wolbachia pipientis; assay: Anti-Wolbachia Cell-Based Screen; assay type: functional; design: scale not given: in the data most compounds retested in dose-response had high values; conditions: 5 µM

Row | SMILES | Percent Effect
1 | O=C(CCn1ccc(=O)[nH]c1=O)N1CCC(OCc2cccnc2)CC1 | 17.72%
2 | O=C(NCCCN1CCCCC1)c1ccc(-n2ccc3ccccc32)s1 | -1.697%
3 | CC(C)Oc1ccc(CN2CCN3CCN(C)CC3C2)cc1CO (stereo unspecified) | 9.29%
4 | CSc1ccccc1C(=O)NCc1cc2n(n1)CCCN(CC(C)C)C2 | -7.136%
5 | Cc1ncc(CN(C)C)c(C2CCCN2c2ncccn2)n1 (stereo unspecified) | 117.1%
6 | CCCc1cc(NC2CCN(Cc3ccccn3)CC2)n2nccc2n1 | 4.154%
7 | CC(=O)N[C@@H]1CN(C2CCN(c3cccc(Cl)c3)CC2)C[C@H]1C(C)C | 15.95%
8 | Cl.Cl.O=C([C@@H]1CSCN1)N1CC2(CCNCC2)c2cc(Cl)ccc21 | 111%
9 | CCc1ccc(CNC(=O)CCNS(=O)(=O)c2cn(C)c(C)n2)s1 | -8.825%
10 | CN(C)CCOCc1cncc2c1CCN(Cc1ccccn1)C2.O=C(O)C(F)(F)F.O=C(O)C(F)(F)F.O=C(O)C(F)(F)F | 94.64%
11 | CS(=O)(=O)N1CCC(C(=O)N2CCOc3ccccc32)CC1 | 5.703%
12 | CN(Cc1cccs1)C(=O)CN1CCCC(Cn2cncn2)C1 (stereo unspecified) | 104.7%
13 | C[C@@H]1CN(C(=O)CCc2cnn(C)c2)C[C@@]1(O)C1CCC1 | -2.131%
14 | CNC(=O)C1(N2CCC[C@H]2C(=O)NC2CCOCC2)CCOCC1.Cl | -3.696%
15 | COc1ccc(C(O)CNC(=O)NCc2csc(C)n2)cc1 (stereo unspecified) | -1.772%
16 | O=C(NCC(O)c1ccccc1Cl)c1cccc(-n2cnnn2)c1 (stereo unspecified) | -6.148%
17 | CCC(C)c1noc(C2CCN(C(=O)c3cccs3)CC2)n1 (stereo unspecified) | -5.715%
18 | CN(CC(=O)NC(Cc1ccsc1)c1cccnc1)Cc1cccnc1.Cl (stereo unspecified) | 75.58%
19 | CCn1cc2c(n1)CN(Cc1ccoc1)CC2COCC1CC1.O=C(O)C(F)(F)F (stereo unspecified) | -14.5%
20 | Cc1ccc(S(=O)(=O)N2CC(C)Oc3ncccc32)c(F)c1 (stereo unspecified) | -7.297%
21 | CCCn1cc(Cl)c(C(=O)N2C[C@@H](O)[C@H](NC(C)=O)C2)n1 | 135.9%
22 | Cc1cncc(C(=O)N(c2ccc(F)cn2)C2CCOCC2)c1 | -4.438%

Row | SMILES | Percent Effect
23 | Cn1cc(C(=O)Nc2ccc(CC(=O)NCC(F)(F)F)cc2)nn1 | -7.927%
24 | COCC1CN(Cc2ccoc2)Cc2cn(CC3CCOCC3)nc21 (stereo unspecified) | -9.673%
25 | Cn1ccnc1CN1CCC(F)(F)C2(CCN(c3cccnc3)C2)C1.O=C(O)C(F)(F)F.O=C(O)C(F)(F)F (stereo unspecified) | 75.41%
26 | COc1ccc(CN2Cc3nnn(C)c3C(COCCN(C)C)C2)cc1.O=C(O)C(F)(F)F.O=C(O)C(F)(F)F (stereo unspecified) | 106.7%
27 | COCc1cccc(C(=O)N(C)Cc2ncc(C)c(OC)c2C)c1 | 6.137%
28 | CN(C)Cc1cnc2n1CCN(Cc1ccsc1)CC2.O=C(O)C(F)(F)F.O=C(O)C(F)(F)F | -11.04%
29 | COCC1CN(Cc2ccoc2)Cc2cn(CC3CCCC3)nc21 (stereo unspecified) | -3.642%
30 | COCCO[C@H]1CCN(c2ccc(C)nn2)[C@H]1Cc1cccnc1.O=C(O)C(F)(F)F.O=C(O)C(F)(F)F | 97.63%
31 | CC1CCCN(S(=O)(=O)NCCN/C(O)=C2/N=CC=CC2=O)C1 (stereo unspecified) | -6.366%
32 | Cn1ccc(C(=O)NC2CCC23CCN(Cc2cnn(C)c2)CC3)c1.O=C(O)C(F)(F)F (stereo unspecified) | 118.5%
33 | CS(=O)(=O)CCN1CC(c2ccccc2)(c2ccccc2)CCC1=O | -17.1%
34 | O=C(O)C(F)(F)F.O=C(c1ccc(F)cc1)N1C[C@H]2CCC[C@@]2(COCc2ccncc2)C1 | 3.034%
35 | Cn1cncc1-c1nnc([C@H]2CCN(Cc3ccc(CO)o3)C2)o1 | -1.062%
36 | Cc1nc(CN2C[C@@H]3CCCO[C@@H]3[C@H](N(C)C(C)C)C2)cs1.O=C(O)C(F)(F)F.O=C(O)C(F)(F)F | -4.847%
37 | Cn1ccnc1CN(CCO)C(=O)c1nc2ccccc2s1 | -11.45%
38 | Cc1cc(CC(=O)NC(C)c2ccc(OCC3CC3)c(F)c2)n[nH]1 (stereo unspecified) | -4.858%
39 | Cc1cc(=O)n2ncnc2n1CC(O)COCc1ccccc1Cl (stereo unspecified) | -44.43%
40 | Clc1ccc(CN(CCN2CCOCC2)Cc2cccnc2)c(Cl)c1 | 143.8%
41 | COc1ccccc1CN1CCc2c(nc(-c3ccccn3)[nH]c2=O)C1 | 118.7%
42 | CCn1ccnc1CN1CCCN(C(=O)Cn2nc(C)cc2C)CC1 | -3.678%
43 | O=C(c1ccccc1)N1CCN(C2CCc3ccc(F)cc32)CC1 (stereo unspecified) | -8.707%
44 | NC(=O)COc1ccc(C(=O)N2CCCC(n3ccnc3)C2)cc1 (stereo unspecified) | 96.26%

Row | SMILES | Percent Effect
45 | COc1ccc(-c2nc(CN3CC(n4cc(C)cn4)C3)no2)cc1 | 7.343%
46 | Cc1ccc2c(c1)C1(CCN(C(=O)C3CC3)CC1)CC2N1CCOCC1.O=C(O)C(F)(F)F (stereo unspecified) | 4.954%
47 | O=C(O)C(F)(F)F.O=C(O)C(F)(F)F.c1cncc(COCc2nnc3n2CCN(Cc2cccs2)C3)c1 | -10.65%
48 | CCn1ccnc1CNc1nccc(-c2cn(C)nc2C)n1 | -3.456%
49 | O=C1CN(c2ccc(CNC(=O)NCc3ccoc3)cc2)CCN1 | 94.29%
50 | CNS(=O)(=O)CCNC(=O)c1coc(COc2ccc(F)cc2)n1 | -18.85%
51 | O=C(c1ccccn1)N1CCCC(c2nccn2CC2CCC2)C1 (stereo unspecified) | 7.496%
52 | CN1CCN(C)c2cc(NC(=O)c3cc[nH]n3)ccc2C1 | 95.27%
53 | O=C(OCc1cccc(F)c1)c1cccc(C(=O)N2CCCC2)n1 | -9.061%
54 | CN1CCN(c2ccc(NCc3ccc([S+](C)[O-])cc3)cn2)CC1 (stereo unspecified) | -11.28%
55 | Cc1nn(C)c2c(NCCCn3cccn3)ncnc12 | 1.711%
56 | O=C1N(Cc2cccc(F)c2F)CCCC1(O)CN1CCCOCC1 (stereo unspecified) | -6.352%
57 | Cc1cc(CN2CCc3nn(C(C)C)c(=O)cc3C2)no1 | -4.35%
58 | O=C(c1cnccn1)N1CCCC(Cn2cc(C3CC3)nn2)C1 (stereo unspecified) | -22.35%
59 | c1ccc(OCc2noc(CN3CCC(N4CCSCC4)CC3)n2)cc1 | -5.795%
60 | O=C(c1cnc(-c2cnccn2)s1)N1CCCC1Cn1cccn1 (stereo unspecified) | 93.62%
61 | CCn1ccnc1CN1CCC(=O)N(CC2CC2)C(C(C)C)C1 (stereo unspecified) | -13.21%
62 | CCc1n[nH]c(C2CN(C(=O)c3ccc4c(c3)CCCC4)CCO2)n1 (stereo unspecified) | 128.9%
63 | O=C(NCc1ccco1)C1CCCN1Cc1nc(-c2ccco2)no1 (stereo unspecified) | -1.216%
64 | COc1c(Br)cccc1CCNC(=O)c1ncoc1C | -6.421%
65 | Cc1cnn(CCC(=O)Nc2ccc(F)cc2OCC2CC2)c1 | -3.72%
66 | Cc1cc(C)c(Cn2cncn2)cc1CN1CC[C@H]2CC[C@@H](C1)N2 | 27.46%

Row | SMILES | Percent Effect
67 | Cc1ccsc1[C@@H]1CCN(C(=O)Cn2cc3ccccc3n2)C[C@H]1O | -6.576%
68 | Cc1nc(CN2CCc3ncnc(-c4ccsc4)c3CC2)cs1.O=C(O)C(F)(F)F | -15.15%
69 | NS(=O)(=O)c1cnc(NCC2(c3cccc(F)c3)CCOCC2)s1 | -14.69%
70 | O=C(c1ccccn1)N1C[C@@H]2CC[C@H](C1)N(C(=O)CCc1ccsc1)C2 | -35.6%
71 | CN(CC1(C)COC1)C(=O)c1cc(-c2cnn(C)c2)nc2ccccc12 | 150.1%
72 | Cc1nn(C)c(C)c1C1CCCN1C(=O)c1cnc2n[nH]c(C)c2c1 (stereo unspecified) | -6.27%
73 | Cc1ccc(C(=O)N2CCc3c(COCC4CC4)cncc3C2)o1 | -16.58%
74 | CC1(C)COCCN1C(=O)CCc1nc(-c2ccncc2)no1 | 14.72%
75 | O=C(c1ccsc1)N1CC(C(=O)N2CCOCC2)C2(CCOCC2)C1 (stereo unspecified) | -0.6494%
76 | O=C1Nc2ccccc2CNC12CCN(CC1CCNC1)CC2 (stereo unspecified) | 113.7%
77 | C[C@H](N)C(=O)N1CCC(c2[nH]ncc2-c2ccccc2)CC1 | 108.2%
78 | CS(=O)(=O)N[C@@H]1CN(Cc2ccc3ncccc3c2)C[C@H]1O | 100.1%
79 | CC(C)(C)OC(=O)NCC1CCN(C(=O)c2ccccc2O)C1 (stereo unspecified) | -1.633%
80 | CC(C)(CO)CCCNC(=O)NC1(c2ccccc2F)CC1 | 114.3%
81 | Cc1[nH]ncc1CCCNC(=O)Nc1ccc(S(C)(=O)=O)nc1 | 0.4286%
82 | O=C(NCc1csc2ccccc12)NCC1(O)CCSC1 (stereo unspecified) | -14.62%
83 | Cc1ccc(C(=O)NCC2CCN(C)c3ccccc32)c(=O)[nH]1 (stereo unspecified) | -6.721%
84 | COCc1ccc(C(=O)N2CCN(CC(C)O)CC2)cc1 (stereo unspecified) | 108.5%
85 | CC(CC(=O)Nc1ncn(CC(=O)NCc2ccccc2)n1)C1CC1 (stereo unspecified) | -9.655%
86 | COC(=O)CNC(=O)c1nc(-c2ccccc2OC)c2cnccn12 | 100.8%
87 | CCc1nsc(NC2CCCn3nc(CC)nc32)n1 (stereo unspecified) | 0.3299%
88 | CN(C)[C@@H]1CCN(c2ncccn2)[C@H]1Cc1cccnc1.O=C(O)C(F)(F)F.O=C(O)C(F)(F)F | 5.907%

Row | SMILES | Percent Effect
89 | CCc1c(C(=O)NCC2CCS(=O)(=O)C2)cnn1-c1ccc(C)cc1 (stereo unspecified) | 0.07541%
90 | CC(=O)c1cc(CN2C[C@H]3CC[C@@H]2CN(S(=O)(=O)N(C)C)C3)cs1 | -15.69%
91 | COC(=O)c1cccc(C(=O)N2CCN(c3cccc(C)c3C)CC2)n1 | -16.02%
92 | CCS(=O)(=O)c1ncc(CN2CCOCC2)n1CCCc1ccccc1 | 6.125%
93 | CCC(=O)N1CCC2(CC1)C(=O)N(C)CCN2Cc1csc(C)n1.O=C(O)C(F)(F)F | 115.6%
94 | O=C(C1CCCO1)N1CCC(c2nc(-c3ccccc3)n[nH]2)CC1 (stereo unspecified) | -16.11%
95 | CC(C)Nc1ncnc2c1CCN(C(=O)Cc1ccccn1)CC2.O=C(O)C(F)(F)F | 17.78%
96 | Cc1nnc2n1CCN(CC(=O)NC(C)c1cccc3ccccc13)C2 (stereo unspecified) | -6.251%
97 | c1cnnc(N2CCC(c3nnc(Cn4ccnc4)n3C3CC3)CC2)c1 | -16.04%
98 | O=C1NCCN1C1CCN(Cc2nc(-c3ccc(F)cc3)no2)CC1 | 108.3%
99 | CCNC(=O)NC(=O)CN1CCOC(c2ccccc2Cl)C1 (stereo unspecified) | 0.5373%
100 | Cc1ccc(S(=O)(=O)N(C)c2ccsc2C(=O)NCC(C)C)cc1 | 110.5%
101 | CC(C)c1cc(CSCCC(=O)O)no1 | 33.59%
102 | COC(=O)NCC(=O)NCC1(c2c(F)cccc2F)CCCC1 | 1.826%
103 | O=C(c1ccc2[nH]c(=O)[nH]c2c1)N1CCC(Nc2cccnn2)CC1 | 102.4%
104 | CCOCCn1nc(C2CCNCC2)n(Cc2ccccc2)c1=O | -5.43%
105 | CCNC(=O)[C@@H]1C[C@H](NC(=O)c2ccc(C)s2)CN1Cc1ccc(C)o1 | 103.2%
106 | CC(NC(=O)Cc1ccon1)c1ccc(OCC2CC2)c(F)c1 (stereo unspecified) | 0.6015%
